The target in experiment [1] is Cellular tumor antigen p53 (Homo sapiens) (UniProt P04637). Description: TOX21_p53_BLA_p2_ratio: Tox21 HCT-116 p53 Agonism Beta-lactamase Assay, Ratio, Phase 2 (AID 2283592). A digest of the protocol: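 HCT116 cells carrying a p53-responsive beta-lactamase reporter were plated, incubated 5 h at 37C, then dosed with compounds in DMSO (217-fold dilution) for 16 h. CCF4-AM substrate was added for 2 h at room temperature; the 460/530 nm emission ratio gave gain-of-signal activity relative to DMSO.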
Sequence of Cellular tumor antigen p53 (Homo sapiens) (P04637 whole entry, looked up): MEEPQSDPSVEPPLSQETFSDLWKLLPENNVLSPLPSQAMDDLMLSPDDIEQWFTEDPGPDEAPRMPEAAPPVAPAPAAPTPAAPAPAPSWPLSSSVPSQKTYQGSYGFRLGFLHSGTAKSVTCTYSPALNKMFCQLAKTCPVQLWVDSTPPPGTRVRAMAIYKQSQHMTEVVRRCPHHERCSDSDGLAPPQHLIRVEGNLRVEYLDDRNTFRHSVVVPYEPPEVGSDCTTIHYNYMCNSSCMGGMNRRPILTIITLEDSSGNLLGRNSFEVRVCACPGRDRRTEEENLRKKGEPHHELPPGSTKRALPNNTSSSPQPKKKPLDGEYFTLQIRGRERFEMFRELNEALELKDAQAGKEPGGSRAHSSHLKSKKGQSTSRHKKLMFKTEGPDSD

The target is the same in experiment [2]. Description: TOX21_p53_BLA_p3_ratio: Tox21 HCT-116 p53 Agonism Beta-lactamase Assay, Ratio, Phase 3 (AID 2283596). A digest of the protocol: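 HCT116 p53-bla cells (4000/well) given compound in DMSO (217-fold dilution) after 5 h, incubated 16 h at 37C. CCF4-AM substrate 2 h at room temperature; 460/530 nm emission ratio, gain fitted against DMSO.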
Experiment [3] has the same target. Description: TOX21_p53_BLA_p5_ratio: Tox21 HCT-116 p53 Agonism Beta-lactamase Assay, Ratio, Phase 5 (AID 2283599). In outline:
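HCT-116 cells carrying a p53-inducible beta-lactamase reporter were seeded at 4000 cells/well and dosed after 5 h with compound in DMSO (217-fold dilution). After 16 h at 37C, CCF4-AM substrate was added for 2 h, and the 460/530 nm emission ratio was scored as gain-of-signal versus DMSO.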

Experiment [4] shares this target. Description: TOX21_p53_BLA_p4_ratio: Tox21 HCT-116 p53 Agonism Beta-lactamase Assay, Ratio, Phase 4 (AID 2283601). A digest of the protocol:
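HCT116 cells carrying an inducible beta-lactamase reporter were plated at 4000 cells/well, rested 5 h, then exposed to compounds in DMSO (217-fold dilution) for 16 h at 37C. CCF4-AM substrate was loaded 2 h at room temperature; 460/530 nm emission ratio scored gain-of-signal versus DMSO.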

Experiment [5] in a line: STM_H9_OrnCyssISnorm_ratio: Stemina devTOX quickPredict H9 human embryonic stem cell (hESC)-based Assay for Ornithine (ORN):Cystine (CYSS) Ratio (AID 2283714). In outline: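 Undifferentiated H9 hESCs were exposed to compound for 72h with media and chemical replaced every 24h. Final 24-h conditioned media were deproteinized and analysed by UPLC-HRMS. ORN and CYSS peak areas were normalized to C13 internal standards and the ratio taken versus 0.1% DMSO.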

A short description of experiment [6]: CCTE_Harrill_HTTr_Viability_MCF7: CCTE's 6-hour Cell Viability Assessment for the High-Throughput Transcriptomics (HTTr) Platform, in MCF-7 cells cultured in DMEM + 10% fetal bovine serum, Harrill Lab (AID 2284010; active = hit-call score of the fitted dose curve at least 0.9, where 1 is the maximum; inactive = score below 0.9). A digest of the protocol: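 MCF-7 cells in DMEM + 10% FBS, 384-well, exposed 6 h to an eight-point dilution series. Membrane integrity scored by high-content imaging of propidium iodide exclusion; bidirectional fit versus DMSO.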

The nature of experiment [7]: CCTE_Harrill_HTTr_CellCount_MCF7: CCTE's Cell Proliferation Assessment for the High-Throughput Transcriptomics (HTTr) Platform, Harrill Lab (AID 2284012).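 Also: cells exposed to compound for six hours; intended direction is loss of nuclei count meaning fewer cells.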 In outline: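 MCF7 cells exposed 6 hours to an eight-point dilution series; Hoechst-stained nuclei counted by high-content imaging. Bidirectional curve fitting against DMSO baseline.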
Experiment [8] can be described thus: TOX21_p53_BLA_p5_viability: Viability Assessment in the Tox21 HCT-116 p53 Agonism Beta-lactamase Assay, Phase 5 (AID 2283600). A digest of the protocol:
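Cells were plated at 4000/well, rested 5 h at 37C, then given compounds in DMSO (217-fold dilution) for 16 h at 37C, 5% CO2. Following the CCF4-AM beta-lactamase read, CellTiter-Glo was added and luminescence was read after 30 min at room temperature.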

The test system of experiment [9] is Brachyury (BRA) Protein Expression, Deisenroth Lab, TBXT (gene 6862). Description: CCTE_Deisenroth_DEVTOX-GLR_legacy_Bra: (Legacy) CCTE's DevTox GLR-Endo Assay Evaluation of Brachyury (BRA) Protein Expression, Deisenroth Lab (AID 2284329; active = hit-call score of the fitted dose curve at least 0.9, where 1 is the maximum; inactive = score below 0.9). In outline:
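RUES2-GLR human pluripotent cells differentiated 48 h with two 24-h-interval chemical exposures (1 nM - 200 uM, 10 points); fixed, nuclear-stained, imaged. Bra+ cell percentage (intensity 5x BMAD above pluripotent control median) fitted relative to 0.2% DMSO.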

The nature of experiment [10]: CCTE_Deisenroth_DEVTOX-GLR_legacy_CellCount: (Legacy) Viability Assessment in CCTE's DevTox GLR-Endo Assay, Deisenroth Lab (AID 2284331; active = hit-call score of the fitted dose curve at least 0.9, where 1 is the maximum; inactive = score below 0.9). The settings on record: actives raise or lower the signal. In outline: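 Nuclei count by fluorescence high-content imaging (5 fields/well) after 48 h differentiation of RUES2-GLR cells. Two exposures, 24 h apart; 1 nM - 200 uM series; n=4. Bidirectional fit vs DMSO.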

Experiment [11] concerns SRY-box transcription factor 17 (SOX17) Protein Expression, Deisenroth Lab, SOX17 (gene 64321). Description: CCTE_Deisenroth_DEVTOX-GLR_legacy_Sox17: (Legacy) CCTE's DevTox GLR-Endo Assay Evaluation of SRY-box transcription factor 17 (SOX17) Protein Expression, Deisenroth Lab (AID 2284341; active = hit-call score of the fitted dose curve at least 0.9, where 1 is the maximum; inactive = score below 0.9). The settings on record: actives raise or lower the signal. A digest of the protocol:
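RUES2-GLR human pluripotent cells, seeded 24 h, then differentiated 48 h in defined media with two chemical exposures 24 h apart (1 nM - 200 uM, 10 points). Sox17+ fraction from high-content fluorescence imaging; bidirectional fit versus 0.2% DMSO.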

In experiment [12] the test system is SRY-box transcription factor 2 (SOX2) Protein Expression, Deisenroth Lab, SOX2 (gene 6657). Description: CCTE_Deisenroth_DEVTOX-GLR_legacy_Sox2: (Legacy) CCTE's DevTox GLR-Endo Assay Evaluation of SRY-box transcription factor 2 (SOX2) Protein Expression, Deisenroth Lab (AID 2284346; active = hit-call score of the fitted dose curve at least 0.9, where 1 is the maximum; inactive = score below 0.9). A digest of the protocol:
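RUES2-GLR human pluripotent cells seeded 24 h, then differentiated 48 h in defined media with two chemical doses 24 h apart (10-point, 1 nM–200 uM). Fixed, nuclear-stained, imaged; % Sox2+ cells (>5x BMAD over endoderm control median), DMSO-subtracted, fitted upward.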

For experiment [13], the system named is SRY-box transcription factor 17 (SOX17) Protein Expression, Deisenroth Lab, SOX17 (gene 64321). Description: CCTE_Deisenroth_DEVTOX-GLR_Endo_SOX17: CCTE's DevTox GLR-Endo Assay Evaluation of SRY-box transcription factor 17 (SOX17) Protein Expression, Deisenroth Lab (AID 2284413; active = hit-call score of the fitted dose curve at least 0.9, where 1 is the maximum; inactive = score below 0.9). A digest of the protocol: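 Endpoint: % change in SOX17+ fraction (SOX17+ cells / cell count) vs 0.2% DMSO solvent control. RUES2-GLR reporter cells, 48 h endoderm differentiation, two doses at 24 h intervals, high-content fluorescence imaging, 5 fields/well.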

Experiment [14] concerns Brachyury (BRA) Protein Expression, TBXT (gene 6862). Description: CCTE_Deisenroth_DEVTOX-GLR_Endo_BRA: CCTE's DevTox GLR-Endo Assay Evaluation of Brachyury (BRA) Protein Expression, Deisenroth Lab (AID 2284417; active = hit-call score of the fitted dose curve at least 0.9, where 1 is the maximum; inactive = score below 0.9). A digest of the protocol: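 RUES2-GLR human pluripotent cells, seeded 24 h, then differentiated 48 h in defined media with two chemical exposures 24 h apart (10-point series, 1 nM - 200 uM). Fixed, nuclear-stained, imaged; endpoint is percent BRA+ cells minus 0.2% DMSO control.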

Experiment [15] is described as follows: CCTE_Deisenroth_DEVTOX-GLR_Endo_CellCount: Viability Assessment in CCTE's DevTox GLR-Endo Assay, Deisenroth Lab (AID 2284420; active = hit-call score of the fitted dose curve at least 0.9, where 1 is the maximum; inactive = score below 0.9). A digest of the protocol: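 RUES2-GLR human pluripotent cells seeded 24 h, then differentiated 48 h with two chemical exposures at 24 h intervals (10-point, 1 nM - 200 uM). Fixed, nuclear-stained, imaged; nuclei counts give % change in cell count versus 0.2% DMSO.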

Experiment [16] has as its system SRY-box transcription factor 17 (SOX17) Protein Expression, Deisenroth Lab, SOX17 (gene 64321). Description: CCTE_Deisenroth_DEVTOX-GLR_Pluri_SOX17: CCTE's DevTox GLR-Pluri Assay Evaluation of SRY-box transcription factor 17 (SOX17) Protein Expression, Deisenroth Lab (AID 2284427). A digest of the protocol: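 RUES2-GLR human pluripotent cells were seeded 24 h, then differentiated 48 h in defined media with two chemical exposures 24 h apart (10-point series, 1 nM - 200 uM). Fixed, nuclear-stained cells were imaged; %SOX17+ cells minus 0.2% DMSO control reported.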

Experiment [17] has as its system SRY-box transcription factor 2 (SOX2) Protein Expression, Deisenroth Lab, SOX2 (gene 6657). Description: CCTE_Deisenroth_DEVTOX-GLR_Pluri_SOX2: CCTE's DevTox GLR-Pluri Assay Evaluation of SRY-box transcription factor 2 (SOX2) Protein Expression, Deisenroth Lab (AID 2284428; active = hit-call score of the fitted dose curve at least 0.9, where 1 is the maximum; inactive = score below 0.9). In outline:
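Human pluripotent RUES2-GLR cells were seeded 24 h, then differentiated 48 h in defined media with two chemical doses at 24-h intervals (10-point, 1 nM–200 uM). Nuclear-stained cells were imaged; SOX2+ cells/cell count gave percent change versus 0.2% DMSO control.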

Experiment [18] deals with Brachyury (BRA) Protein Expression, Deisenroth Lab, TBXT (gene 6862). Description: CCTE_Deisenroth_DEVTOX-GLR_Pluri_BRA: CCTE's DevTox GLR-Pluri Assay Evaluation of Brachyury (BRA) Protein Expression, Deisenroth Lab (AID 2284429). A digest of the protocol: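 Human pluripotent RUES2-GLR cells, seeded 24 h, were differentiated 48 h in defined media with two chemical doses at 24-h intervals (10-point, 1 nM - 200 uM). Readout: percent BRA+ cells by fluorescent reporter imaging, minus 0.2% DMSO control.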

Experiment [19] in a line: CCTE_Deisenroth_DEVTOX-GLR_Pluri_CellCount: Viability Assessment in CCTE's DevTox GLR-Pluri Assay Evaluation of Total Cell Counts, Deisenroth Lab (AID 2284430; active = hit-call score of the fitted dose curve at least 0.9, where 1 is the maximum; inactive = score below 0.9). In outline:
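RUES2-GLR human pluripotent cells, seeded 24 h, then differentiated 48 h with two chemical exposures 24 h apart; 10-point series 1 nM - 200 uM. Fixed, nuclear-stained, imaged (5 fields/well); nuclei count as % change vs 0.2% DMSO.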

Experiment [20] is described as follows: TOX21_TRB_BLA_Antagonist_Followup_viability: Viability Assessment in the Tox21 Thyroid Hormone Receptor beta Antagonism Beta-lactamase (BLA) Follow-Up Assay (AID 2283961). A digest of the protocol: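 HEK293T cells stably expressing GAL4-DBD/human TRβ-LBD with UAS-bla reporter, 3,000 cells/well in phenol red-free DMEM, 2% charcoal-stripped FBS. Compounds at 11 concentrations in triplicate, 18 h at 37C/5% CO2; viability by CellTiter-Glo luminescence after 30 min at room temperature.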

Inconclusive results are not listed. Active and inactive are the calls of the source. The calls were made as follows, unless noted: active = hit-call score of the fitted dose curve at least 0.9, where 1 is the maximum; inconclusive = response in the unintended direction; inactive = score below 0.9.

Regarding `O=C(c1ccccc1)C1(O)CCCCC1`, the result in experiment [1], in experiment [2], in experiment [3], in [4], in experiment [5] and in experiment [6] was inactive. In experiment [7], the compound was called inactive.

For the compound `CN1C[C@H]2c3ccccc3Oc3ccc(Cl)cc3[C@@H]2C1`, the result in experiment [1], in experiment [3] and in [4] was inactive. The AC50 (usually the concentration giving half of the maximal activity seen) in [2] is 43.8 µM (active).

Consider `O=C(NCCCN1CCOCC1)c1ccc(Cl)cc1`, for which the result in [1], in experiment [2] and in experiment [4] was inactive.

In the case of `NC(=O)N1c2ccccc2CC(=O)c2ccccc21`, the result in experiment [1], in experiment [2], in [3], in [4], in [6] and in experiment [7] was inactive.

As to `O=C(O)CC(=O)O`, the outcome in experiment [1], in [2] and in [4] was inactive.

For `C[C@@](Cc1ccc(O)c(O)c1)(NN)C(=O)O`, the result in [1], in experiment [2], in experiment [8] and in [4] was inactive.

For the compound `Nc1nc2c(ncn2COCCO)c(=O)[nH]1`, the result in [1], in experiment [2], in experiment [3], in [9], in [10] and in experiment [11] was inactive. Moreover, the compound was classed as inactive in [12], in experiment [13], in experiment [14], in experiment [15], in [16] and in experiment [17]. For the same compound, the outcome in experiment [18] and in experiment [19] was inactive.

For `CCCCc1ccc2nc(NC(=O)OC)[nH]c2c1`, the outcome in experiment [1], in experiment [3] and in [4] was inactive. For the same compound, in experiment [2], the AC50 is 0.0408 µM (active).

Consider `C#C[C@]1(O)CC[C@H]2[C@@H]3CCC4=CC(=O)CC[C@@H]4[C@H]3C(=C)C[C@@]21CC`, for which the outcome in experiment [1], in experiment [2], in experiment [3], in [4] and in [20] was inactive.

On to `CCCOCC(C)OCC(C)O` (centres undefined), for which the outcome in experiment [1], in experiment [2], in experiment [8] and in experiment [4] was inactive.

`CC(=O)CCC=C(C)CC/C=C(\C)CC/C=C(\C)CCC=C(C)C`: the result in [1], in [2] and in experiment [4] was inactive.

In the case of `CC(CN(C)C)CN1c2ccccc2CCc2ccccc21` (centres undefined), the result in experiment [1], in experiment [2], in [8] and in [4] was inactive.

Consider `NC(=O)c1ccccc1[N+](=O)[O-]`, for which the result in [1], in experiment [2] and in [4] was inactive.
